What was measured:
Assay in all cases: DAPPL (digital affinity profiling via proximity ligation, sequencing); 10 mM Tris-HCl pH 7.5, 50 mM NaCl, 1 mM DTT, 4% glycerol, room temperature, 30 min; GST-TFs on glutathione beads, 16-mer random dsDNA library, 0.1% formaldehyde crosslink after washing; high values mean tight binding
FEV = biological target: T1, FEV (Homo sapiens, UniProt Q99581 1-238); conditions: protein: recombinant; tags: N-terminal GST; dsDNA, one strand shown
T1 sequence: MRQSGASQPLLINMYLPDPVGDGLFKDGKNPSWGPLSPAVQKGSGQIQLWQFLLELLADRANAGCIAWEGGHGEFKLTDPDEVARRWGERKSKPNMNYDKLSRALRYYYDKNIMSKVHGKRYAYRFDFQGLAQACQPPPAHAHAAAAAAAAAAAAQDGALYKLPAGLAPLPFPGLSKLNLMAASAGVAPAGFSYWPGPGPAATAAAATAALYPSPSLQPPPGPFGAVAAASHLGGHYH
In short: (§1)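 Binding signal is defined as a hexamer's read frequency for one factor over its frequency for the tag-only sample. To obtain reads, GST-fused human transcription factors were expressed in yeast, captured on glutathione beads, barcoded with DNA and pooled with that sample. Pools met 200 nmole of a 16-mer random double-stranded DNA library in Tris/NaCl/DTT/glycerol buffer for 30 min at room temperature before washing, 0.1% formaldehyde crosslinking, proximity ligation (BsaI/T4 ligase, 1 h, 37 °C), PCR and Illumina NextSeq500 sequencing.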

HSF1 = HSF1 (Homo sapiens, UniProt Q00613 1-529); conditions: protein: recombinant; tags: N-terminal GST; chain copies: 3; dsDNA, one strand shown
In short: as §1

CRX = CRX (Homo sapiens, UniProt O43186 1-299); conditions: protein: recombinant; tags: N-terminal GST; dsDNA, one strand shown
In short: as §1

SPDEF = biological target: T2, SPDEF (Homo sapiens, UniProt O95238 1-335); conditions: protein: recombinant; tags: N-terminal GST; dsDNA, one strand shown
T2 sequence: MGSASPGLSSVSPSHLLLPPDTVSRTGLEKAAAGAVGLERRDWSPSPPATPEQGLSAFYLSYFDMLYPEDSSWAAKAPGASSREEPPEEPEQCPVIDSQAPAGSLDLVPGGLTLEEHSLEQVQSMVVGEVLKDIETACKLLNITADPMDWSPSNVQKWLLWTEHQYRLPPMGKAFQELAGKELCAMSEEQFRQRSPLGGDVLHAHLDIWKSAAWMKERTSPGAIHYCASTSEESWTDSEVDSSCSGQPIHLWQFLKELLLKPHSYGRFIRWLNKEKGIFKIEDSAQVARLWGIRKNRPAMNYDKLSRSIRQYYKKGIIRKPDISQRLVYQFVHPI
In short: as §1

ELF5 = biological target: T3, ELF5 (Homo sapiens, UniProt Q9UKW6-2 1-255); conditions: protein: recombinant; tags: N-terminal GST; dsDNA, one strand shown
T3 sequence: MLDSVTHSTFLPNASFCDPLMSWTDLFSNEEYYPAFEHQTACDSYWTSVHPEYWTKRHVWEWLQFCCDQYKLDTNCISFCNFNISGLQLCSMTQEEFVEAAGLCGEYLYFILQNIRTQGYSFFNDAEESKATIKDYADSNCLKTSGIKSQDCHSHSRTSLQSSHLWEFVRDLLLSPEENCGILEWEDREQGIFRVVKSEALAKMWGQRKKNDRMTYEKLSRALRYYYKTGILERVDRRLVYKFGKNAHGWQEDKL
In short: as §1

SPI1 = SPI1 (Homo sapiens, UniProt P17947 1-270); conditions: protein: recombinant; tags: N-terminal GST; dsDNA, one strand shown
In short: as §1

CRX, sequence (O43186 whole entry): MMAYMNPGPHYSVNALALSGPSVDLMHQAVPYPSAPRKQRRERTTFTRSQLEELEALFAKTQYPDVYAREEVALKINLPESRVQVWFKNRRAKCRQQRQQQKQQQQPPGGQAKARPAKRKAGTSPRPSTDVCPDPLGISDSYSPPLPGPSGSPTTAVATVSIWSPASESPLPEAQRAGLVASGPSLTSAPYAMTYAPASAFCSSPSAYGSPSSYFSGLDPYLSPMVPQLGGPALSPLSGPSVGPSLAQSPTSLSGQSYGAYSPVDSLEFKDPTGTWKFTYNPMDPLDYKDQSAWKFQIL
HSF1, sequence (Q00613 whole entry): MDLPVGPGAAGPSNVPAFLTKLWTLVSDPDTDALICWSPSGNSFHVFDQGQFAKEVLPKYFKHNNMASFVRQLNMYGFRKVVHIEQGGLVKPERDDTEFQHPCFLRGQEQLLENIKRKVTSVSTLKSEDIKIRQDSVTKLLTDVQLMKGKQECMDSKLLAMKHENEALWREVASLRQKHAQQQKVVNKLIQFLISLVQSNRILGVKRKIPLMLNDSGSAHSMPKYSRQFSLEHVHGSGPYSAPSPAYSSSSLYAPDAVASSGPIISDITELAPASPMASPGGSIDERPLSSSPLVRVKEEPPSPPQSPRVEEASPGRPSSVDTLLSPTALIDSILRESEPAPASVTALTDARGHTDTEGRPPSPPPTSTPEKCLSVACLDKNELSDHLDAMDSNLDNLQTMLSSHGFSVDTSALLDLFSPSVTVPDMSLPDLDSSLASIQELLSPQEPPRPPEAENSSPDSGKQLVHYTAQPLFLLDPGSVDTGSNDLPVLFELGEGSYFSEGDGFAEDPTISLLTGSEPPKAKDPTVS

Sequence | binding signal (FEV) | binding signal (HSF1) | binding signal (CRX) | binding signal (SPDEF) | binding signal (ELF5) | binding signal (SPI1)
TAAGCA | 1.04 fold enrichment (6-mer frequency, TF over GST control) | 1.29 fold enrichment (6-mer frequency, TF over GST control) | 1.7 fold enrichment (6-mer frequency, TF over GST control) | 1.06 fold enrichment (6-mer frequency, TF over GST control) | 1.02 fold enrichment (6-mer frequency, TF over GST control) | 
GGATCT |  | 1.07 fold enrichment (6-mer frequency, TF over GST control) | 1.15 fold enrichment (6-mer frequency, TF over GST control) | 1.54 fold enrichment (6-mer frequency, TF over GST control) | 1.17 fold enrichment (6-mer frequency, TF over GST control) | 1.02 fold enrichment (6-mer frequency, TF over GST control)
AGCTAG |  | 1.21 fold enrichment (6-mer frequency, TF over GST control) | 1 fold enrichment (6-mer frequency, TF over GST control) |  |  | 1.08 fold enrichment (6-mer frequency, TF over GST control)
TGATTA |  | 1.58 fold enrichment (6-mer frequency, TF over GST control) | 2.23 fold enrichment (6-mer frequency, TF over GST control) | 1.01 fold enrichment (6-mer frequency, TF over GST control) | 1.03 fold enrichment (6-mer frequency, TF over GST control) | 
AGATCT |  | 1.47 fold enrichment (6-mer frequency, TF over GST control) | 1.33 fold enrichment (6-mer frequency, TF over GST control) |  |  | 
TGAAGA |  | 1.09 fold enrichment (6-mer frequency, TF over GST control) | 1 fold enrichment (6-mer frequency, TF over GST control) |  |  | 
CTAGCC |  | 1.05 fold enrichment (6-mer frequency, TF over GST control) |  | 1.02 fold enrichment (6-mer frequency, TF over GST control) |  | 1.1 fold enrichment (6-mer frequency, TF over GST control)
TAAGGG | 1 fold enrichment (6-mer frequency, TF over GST control) | 1.12 fold enrichment (6-mer frequency, TF over GST control) | 1.49 fold enrichment (6-mer frequency, TF over GST control) |  | 1.06 fold enrichment (6-mer frequency, TF over GST control) | 
TTAAGA | 1.01 fold enrichment (6-mer frequency, TF over GST control) | 1.95 fold enrichment (6-mer frequency, TF over GST control) | 2.97 fold enrichment (6-mer frequency, TF over GST control) | 1.06 fold enrichment (6-mer frequency, TF over GST control) |  | 1.03 fold enrichment (6-mer frequency, TF over GST control)
CGTTTA | 1.09 fold enrichment (6-mer frequency, TF over GST control) | 1.06 fold enrichment (6-mer frequency, TF over GST control) | 1.19 fold enrichment (6-mer frequency, TF over GST control) | 1.14 fold enrichment (6-mer frequency, TF over GST control) | 1.07 fold enrichment (6-mer frequency, TF over GST control) | 1.06 fold enrichment (6-mer frequency, TF over GST control)
GCCCGA | 1.07 fold enrichment (6-mer frequency, TF over GST control) | 1.1 fold enrichment (6-mer frequency, TF over GST control) |  |  |  | 1.01 fold enrichment (6-mer frequency, TF over GST control)
GCTAGT | 1.03 fold enrichment (6-mer frequency, TF over GST control) | 1.12 fold enrichment (6-mer frequency, TF over GST control) |  | 1.07 fold enrichment (6-mer frequency, TF over GST control) |  | 1.13 fold enrichment (6-mer frequency, TF over GST control)
TCGAGC |  | 1.46 fold enrichment (6-mer frequency, TF over GST control) | 1.01 fold enrichment (6-mer frequency, TF over GST control) | 1.08 fold enrichment (6-mer frequency, TF over GST control) |  | 
TGATAG |  | 1.02 fold enrichment (6-mer frequency, TF over GST control) | 1.01 fold enrichment (6-mer frequency, TF over GST control) |  |  | 1.01 fold enrichment (6-mer frequency, TF over GST control)
CGTCTG | 1.03 fold enrichment (6-mer frequency, TF over GST control) | 1.01 fold enrichment (6-mer frequency, TF over GST control) |  | 1.05 fold enrichment (6-mer frequency, TF over GST control) |  | 1.06 fold enrichment (6-mer frequency, TF over GST control)
GCTGGT | 1.1 fold enrichment (6-mer frequency, TF over GST control) | 1.06 fold enrichment (6-mer frequency, TF over GST control) | 1.05 fold enrichment (6-mer frequency, TF over GST control) | 1.2 fold enrichment (6-mer frequency, TF over GST control) | 1.09 fold enrichment (6-mer frequency, TF over GST control) | 1.19 fold enrichment (6-mer frequency, TF over GST control)
ACAGCC | 1.02 fold enrichment (6-mer frequency, TF over GST control) |  |  | 1.02 fold enrichment (6-mer frequency, TF over GST control) | 1.03 fold enrichment (6-mer frequency, TF over GST control) | 
AGCTGA |  |  | 1.11 fold enrichment (6-mer frequency, TF over GST control) |  |  | 1.01 fold enrichment (6-mer frequency, TF over GST control)
ACCACG | 1.05 fold enrichment (6-mer frequency, TF over GST control) |  |  | 1.06 fold enrichment (6-mer frequency, TF over GST control) | 1.02 fold enrichment (6-mer frequency, TF over GST control) | 1.01 fold enrichment (6-mer frequency, TF over GST control)
ATTCGG |  | 1.11 fold enrichment (6-mer frequency, TF over GST control) |  |  |  | 
TACAGC | 1.01 fold enrichment (6-mer frequency, TF over GST control) |  | 1.07 fold enrichment (6-mer frequency, TF over GST control) |  | 1.07 fold enrichment (6-mer frequency, TF over GST control) | 
GATCCA | 1.07 fold enrichment (6-mer frequency, TF over GST control) | 1.21 fold enrichment (6-mer frequency, TF over GST control) | 1.23 fold enrichment (6-mer frequency, TF over GST control) | 1.17 fold enrichment (6-mer frequency, TF over GST control) | 1.03 fold enrichment (6-mer frequency, TF over GST control) | 
TCTGGA | 1.08 fold enrichment (6-mer frequency, TF over GST control) | 3.75 fold enrichment (6-mer frequency, TF over GST control) | 1.72 fold enrichment (6-mer frequency, TF over GST control) |  |  | 1.01 fold enrichment (6-mer frequency, TF over GST control)
AGAACA |  | 2.37 fold enrichment (6-mer frequency, TF over GST control) | 1.22 fold enrichment (6-mer frequency, TF over GST control) | 1.03 fold enrichment (6-mer frequency, TF over GST control) |  | 
